Values joined by “and” are separate entries in the source; they are usually repeats but may differ in a detail not shown here. Equal values may be shown once. Active and inactive are the calls of the source. Where a call stands in place of a potency, no number is given. Unless noted, calls come from the whole dose curve; as a rule, active = well fitted curve in the direction sought with a large enough effect in the repeat runs; inconclusive = weak or mixed curves; inactive = no such curve, though single readings can be large; an effect the other way counts as inactive or inconclusive.
What was measured:
[1] = qHTS assay to identify small molecule antagonists of the thyroid receptor (TR) signaling pathway - cell viability counter screen (AID 743064); note: nearly all actives have a fitted effect of over 50% in size; note: potency is the fitted concentration of half-maximal effect
Outline: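 GH3.TRE-Luc rat pituitary cells carrying a TRE-luciferase reporter were treated with compound plus 1 nM T3 (final) for 23.5 h at 37 °C. Viability was then read in the same wells by CellTiter-Fluor fluorescence after a further 30 min.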

[2] = molecular target: Estrogen receptor (Homo sapiens) (UniProt P03372); experiment: qHTS assay to identify small molecule antagonists of the estrogen receptor alpha (ER-alpha) signaling pathway (AID 743069; active = well fitted curve in the direction sought with a large enough effect in the signal ratio in the repeat runs, not every such curve was filed as active; inconclusive = weak or mixed curves, or effect the other way; inactive = no such curve, though single readings can be large or run the other way; the % refers to the signal ratio; note: potency is the fitted concentration of half-maximal effect)
Outline: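 Estradiol-stimulated ER-alpha-UAS-bla HEK293 cells, 18 hr compound exposure at 37C. LiveBLAzer B/G substrate, 2 hr RT, fluorescence read.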

[3] = molecular target: Estrogen receptor (Homo sapiens) (UniProt P03372); experiment: qHTS assay to identify small molecule agonists of the estrogen receptor alpha (ER-alpha) signaling pathway (AID 743075; calls by dose curve;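 note: HEK293 GripTite cells with ER-alpha and UAS-driven beta-lactamase reporter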; note: potency is the fitted concentration of half-maximal effect)
[4] = molecular target: Estrogen receptor (Homo sapiens) (UniProt P03372); experiment: qHTS assay to identify small molecule agonists of the estrogen receptor alpha (ER-alpha) signaling pathway using the BG1 cell line (AID 743079); note: nearly all actives have a fitted effect of over 20% in size; note: potency is the fitted concentration of half-maximal effect
[5] = qHTS assay to identify small molecule antagonists of the estrogen receptor alpha (ER-alpha) signaling pathway using the BG1 cell line (AID 743080; calls by dose curve; note: nearly all actives have a fitted effect of over 25% in size; note: potency is the fitted concentration of half-maximal effect)
Outline: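 Antagonist mode: compounds in DMSO were pinned onto BG1-Luc-4E2 cells alongside 17beta-estradiol agonist, incubated 21.5 h, and ERE-driven luciferase measured with ONE-Glo. Cytotoxicity was multiplexed using CellTiter-Fluor fluorescence.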

[6] = qHTS assay to identify small molecule antagonists of the estrogen receptor alpha (ER-alpha) signaling pathway using the BG1 cell line - cell viability counter screen (AID 743081);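 note: compound given together with 17beta-estradiol as the ER stimulus; nearly all actives have a fitted effect of over 45% in size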; note: potency is the fitted concentration of half-maximal effect
[7] = molecular target: Aromatase (Homo sapiens) (UniProt P11511); experiment: qHTS assay to identify aromatase inhibitors (AID 743083); note: nearly all actives have a fitted effect of over 55% in size; note: potency is the fitted concentration of half-maximal effect
[8] = qHTS assay to identify small molecule antagonists of the estrogen receptor alpha (ER-alpha) signaling pathway - cell viability counter screen (AID 743074; calls by dose curve;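 note: HEK293 cells carrying ER-alpha-UAS-bla reporter stimulated with 17beta-estradiol; nearly all actives have a fitted effect of over 45% in size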; note: potency is the fitted concentration of half-maximal effect)
[9] = qHTS assay to identify small molecule antagonists of the thyroid receptor (TR) signaling pathway (AID 743065); note: nearly all actives have a fitted effect of over 55% in size; note: potency is the fitted concentration of half-maximal effect
Outline: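 GH3.TRE-Luc rat pituitary cells carrying two TR response elements driving luciferase were plated for 4 h, given compound plus 1 nM T3 (final), and incubated 23.5 h at 37 C. ONE-Glo luminescence measured reporter inhibition; CellTiter-Fluor fluorescence tracked cytotoxicity.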

[10] = system: thyroid hormone receptor (rat, GH3 cells); experiment: qHTS assay to identify small molecule agonists of the thyroid receptor (TR) signaling pathway (AID 743066; calls by dose curve)

Sequence of Aromatase (Homo sapiens) (P11511 whole entry, looked up): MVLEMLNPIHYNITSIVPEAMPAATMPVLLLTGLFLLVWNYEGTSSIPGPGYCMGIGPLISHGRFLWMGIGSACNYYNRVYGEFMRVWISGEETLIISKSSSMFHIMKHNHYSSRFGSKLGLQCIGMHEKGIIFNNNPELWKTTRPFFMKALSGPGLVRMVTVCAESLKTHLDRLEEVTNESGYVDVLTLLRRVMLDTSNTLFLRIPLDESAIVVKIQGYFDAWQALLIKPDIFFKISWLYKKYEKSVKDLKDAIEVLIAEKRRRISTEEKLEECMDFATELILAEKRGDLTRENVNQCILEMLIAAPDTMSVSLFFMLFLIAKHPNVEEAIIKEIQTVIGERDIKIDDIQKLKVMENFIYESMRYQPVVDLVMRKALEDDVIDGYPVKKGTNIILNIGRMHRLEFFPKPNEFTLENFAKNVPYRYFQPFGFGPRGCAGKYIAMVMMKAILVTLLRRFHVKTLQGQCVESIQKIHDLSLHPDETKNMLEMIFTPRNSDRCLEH
Sequence of Estrogen receptor (Homo sapiens) (P03372 whole entry, looked up): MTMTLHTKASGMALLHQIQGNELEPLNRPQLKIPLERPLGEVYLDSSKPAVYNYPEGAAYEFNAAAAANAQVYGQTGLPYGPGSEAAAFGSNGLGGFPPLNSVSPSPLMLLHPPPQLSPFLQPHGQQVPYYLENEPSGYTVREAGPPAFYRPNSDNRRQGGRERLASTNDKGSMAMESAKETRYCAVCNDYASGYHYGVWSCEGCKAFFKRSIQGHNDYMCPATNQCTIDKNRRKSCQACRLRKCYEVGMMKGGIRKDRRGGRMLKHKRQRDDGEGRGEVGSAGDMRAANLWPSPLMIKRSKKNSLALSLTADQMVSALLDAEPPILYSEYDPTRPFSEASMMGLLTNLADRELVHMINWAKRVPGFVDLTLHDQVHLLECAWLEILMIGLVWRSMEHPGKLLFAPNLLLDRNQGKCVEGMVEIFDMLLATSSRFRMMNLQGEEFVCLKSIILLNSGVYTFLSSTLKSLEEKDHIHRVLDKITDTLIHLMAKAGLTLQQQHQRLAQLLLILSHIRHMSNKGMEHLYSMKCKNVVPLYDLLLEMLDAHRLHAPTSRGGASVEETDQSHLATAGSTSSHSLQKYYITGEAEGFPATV

SMILES	Potency [1]	Potency [2]	Potency [3]	Potency [4]	Potency [5]	Potency [6]	Potency [7]	Potency [8]	Potency [9]	Potency [10]
CCC(O)c1ccccc1 (configuration not stated)	inactive	inactive	inactive	inactive	inactive	inactive	inactive	–	–	–
CCCCC[C@H](O)/C=C/[C@@H]1[C@@H](C/C=C\CCCC(=O)O)[C@@H](O)C[C@H]1O	inactive	–	–	29.8 µM (active)	–	inactive	inactive	inactive	–	–
O=C1c2ccccc2-c2n[nH]c3cccc1c23	–	–	–	inactive	–	–	inactive	inactive	11.9 µM (active)	inactive
CCN(CC)CC#CCOC(=O)C(O)(c1ccccc1)C1CCCCC1 (configuration not stated)	13.3 µM (active)	–	–	–	–	9.44 µM (active)	inactive	inactive	–	inactive
FC(F)(F)C(F)(F)C(F)(F)C(F)(F)C(F)(F)F	–	–	inactive	inactive	inactive	–	inactive	inactive	inactive	inactive
CC(C)c1ncc([N+](=O)[O-])n1C	inactive	–	–	–	–	inactive	inactive	inactive	–	inactive
c1ccc2occc2c1	–	inactive	inactive	inactive	inactive	inactive	68.6 µM (active)	–	inactive	inactive
COc1ccc(/C=N/NC(=O)c2ccncc2)c(C(=O)O)c1OC	–	inactive	inactive	inactive	inactive	inactive	inactive	inactive	inactive	inactive
O=C(O)/C=C/C(O)c1ccc(Cl)cc1 (configuration not stated)	inactive	–	–	–	–	inactive	inactive	inactive	–	inactive
CC(=O)N(C)C	–	–	–	–	–	–	–	–	inactive	–
NC(=O)c1cc[n+](CC2=C(C(=O)O)N3C(=O)[C@@H](NC(=O)C(c4ccccc4)S(=O)(=O)[O-])[C@H]3SC2)cc1 (some centres not stated)	inactive	–	–	–	–	inactive	inactive	inactive	–	inactive
N[C@@H](Cc1ccc(O)c(O)c1)C(=O)O	inactive	–	–	–	–	inactive	inactive	inactive	–	inactive
CC(C)(Oc1ccc(C2CCCc3ccccc32)cc1)C(=O)O (configuration not stated)	–	inactive	inactive	18.8 µM (active)	inactive	inactive	inactive	inactive	inactive	inactive
CCOc1ccc(S(=O)(=O)O)c2cccnc12	–	inactive	23.9 µM [inconclusive] (active)	6.68 µM (active)	inactive	inactive	inactive	inactive	inactive	inactive
CN=C(N)NCCC[C@H](N)C(=O)O	inactive	–	–	–	–	inactive	inactive	inactive	–	–
O=C1CCC(c2ccccc2)(C2CCN(Cc3ccccc3)CC2)C(=O)N1 (configuration not stated)	–	inactive	inactive	inactive	inactive	inactive	inactive	inactive	inactive	inactive
CO/N=C(\C(=O)N[C@@H]1C(=O)N2C(C(=O)[O-])=C(C[n+]3ccc(N)n3CCO)CS[C@H]12)c1csc(N)n1	inactive	–	–	–	–	inactive	inactive	inactive	–	–
COc1cccc(-c2ccc(/C=C\CN3CCCCCC3)cc2Cl)c1	21.6 µM (active)	inactive	inactive	–	–	inactive	60.9 µM (active)	inactive	–	–
CCCCCCCCCCCCCCCCCCNC(=O)OC1CCN(C(=O)OC[C@H](COC(=O)N(Cc2cccc[n+]2CC)C(=O)c2ccccc2OC)OC)CC1	15 µM (active)	–	inactive	–	–	–	21.1 µM (active)	23.9 µM (active)	–	–

SMILES	Potency [1]	Potency [2]	Potency [3]	Potency [4]	Potency [5]	Potency [6]	Potency [7]	Potency [8]	Potency [9]	Potency [10]
COc1ccc2ccccc2c1	–	–	–	–	–	–	inactive	–	inactive	inactive
CCCCCCCCCCCCCCCCCCOCC(COP(=O)([O-])OCC[N+](C)(C)C)OC (configuration not stated)	–	–	inactive	inactive	inactive	inactive	inactive	inactive	–	inactive
CN1[C@@H](CC(=O)c2ccccc2)CCC[C@H]1C[C@H](O)c1ccccc1	–	inactive	inactive	inactive	inactive	–	inactive	inactive	–	inactive
Cc1ccc2nc(-c3ccc(N)cc3)sc2c1S(=O)(=O)O	–	inactive	inactive	7.58 µM (active)	–	inactive	inactive	–	–	inactive
C=C1[C@H](CO)[C@@H](O)C[C@@H]1n1cnc2c(=O)[nH]c(N)nc21	–	–	–	–	–	inactive	inactive	inactive	–	–
CC[N+](CC)(CC)CCC(O)(c1ccccc1)C1CCCCC1 (configuration not stated)	–	–	–	–	–	–	inactive	inactive	–	–
C=C1C(=C/C=C2\CCC[C@]3(C)[C@@H]([C@H](C)CCCC(C)C)CC[C@@H]23)C[C@@H](O)C[C@@H]1O	–	–	–	–	–	–	inactive	–	–	–
CCC1OC(=O)C[C@@H](O)[C@H](C)[C@@H](O[C@@H]2O[C@H](C)C[C@H](N(C)C)[C@H]2O)[C@@H](CC=O)C[C@@H](C)C(=O)/C=C/[C@]2(C)OC2C1C (some centres not stated)	–	–	inactive	–	–	–	26.6 µM (active)	inactive	–	–
CCN(CC)CCNC(=O)c1ccc(NS(C)(=O)=O)cc1	–	–	–	–	–	–	inactive	–	–	–
CC(O)(c1ccc(Cl)cc1)c1ccc(Cl)cc1	–	–	inactive	inactive	–	inactive	61.1 µM (active)	inactive	–	inactive
CO/N=C(\C(=O)N[C@@H]1C(=O)N2C(C(=O)O)=C(CSc3cnns3)CS[C@H]12)c1csc(N)n1	–	inactive	inactive	inactive	inactive	inactive	inactive	inactive	–	–
O=C(CCN1CCC(c2ccccc2)C1)c1ccc2c(c1)OCCO2 (configuration not stated)	–	inactive	inactive	inactive	inactive	inactive	–	inactive	26.6 µM (active)	–
CC(C)OC(=O)Nc1ccc2nc(-c3cscn3)[nH]c2c1	–	–	inactive	2.11 µM (active)	–	–	inactive	inactive	–	inactive
C=CC[N@@+]12CC[C@@]34c5ccccc5N5/C=C6/[C@H]7C[C@H]8[C@@]9(CC[N@@+]8(CC=C)C/C7=C/CO)c7ccccc7N(/C=C(/[C@@H](C[C@@H]31)/C(=C\CO)C2)[C@H]54)[C@@H]69	–	–	–	–	–	–	inactive	inactive	inactive	inactive
O=C1CCC/C=C\CCCCCCCCCC1	–	–	–	–	–	inactive	30.6 µM (active)	inactive	–	inactive
CCCCCCCCCCCCN1CCCC1=O	–	–	–	–	–	inactive	inactive	–	–	inactive
O=C(O)C[C@H](O)C[C@H](O)/C=C/c1c(C2CC2)nc2ccccc2c1-c1ccc(F)cc1	–	–	–	inactive	–	inactive	–	inactive	–	inactive
C[C@@H]1O[C@@H]1P(=O)(O)O	–	–	–	–	–	inactive	inactive	inactive	inactive	inactive
O=C(O)c1cc(O)c2c(c1)[C@H]([C@H]1c3cc(C(=O)O)cc(O)c3C(=O)c3c(O[C@@H]4O[C@H](CO)[C@@H](O)[C@H](O)[C@H]4O)cccc31)c1cccc(O[C@@H]3O[C@H](CO)[C@@H](O)[C@H](O)[C@H]3O)c1C2=O	–	–	–	–	–	inactive	inactive	inactive	inactive	inactive

SMILES	Potency [1]	Potency [2]	Potency [3]	Potency [4]	Potency [5]	Potency [6]	Potency [7]	Potency [8]	Potency [9]	Potency [10]
CCc1cn([C@H]2C[C@H](O)[C@@H](CO)O2)c(=O)[nH]c1=O	–	–	–	–	–	inactive	inactive	inactive	inactive	inactive
Cc1cn([C@H]2C[C@H](O)[C@@H](CO)O2)c(=O)[nH]c1=O	–	–	inactive	inactive	inactive	inactive	inactive	inactive	–	–
CO[C@H](C(=O)[C@@H](O)[C@@H](C)O)C1Cc2cc3cc(O[C@H]4C[C@@H](O[C@H]5C[C@@H](O)[C@H](O)[C@@H](C)O5)[C@@H](O)[C@@H](C)O4)c(C)c(O)c3c(O)c2C(=O)[C@H]1O[C@H]1C[C@@H](O[C@H]2C[C@@H](O[C@H]3C[C@](C)(O)[C@H](O)[C@@H](C)O3)[C@H](O)[C@@H](C)O2)[C@H](O)[C@@H](C)O1 (some centres not stated)	–	301 nM [inconclusive] (active) and 190 nM [inconclusive] (active)	inactive	–	266 nM (active) and 335 nM (active)	inactive	841 nM (active) and 668 nM (active)	inactive	335 nM (active) and 237 nM (active)	–
CC1(C)S[C@@H]2[C@H](NC(=O)[C@@H](NC(=O)N3CCNC3=O)c3ccccc3)C(=O)N2[C@H]1C(=O)O	–	inactive	inactive	inactive	inactive	inactive	inactive	inactive	–	–
CCCn1c(=O)[nH]c(=O)c2[nH]cnc21	–	–	–	–	–	inactive	–	inactive	–	–
CC1=C(/C=C/C(C)=C/C=C/C(C)=C\C(=O)O)C(C)(C)CCC1	–	–	–	–	244 nM (active)	–	inactive	–	68.8 µM (active)	–
O=C1CCCCCCCCCCCCCC1	–	inactive	inactive	inactive	inactive	inactive	–	inactive	–	inactive
c1ccc(-c2ccc(C(c3ccccc3)n3ccnc3)cc2)cc1 (configuration not stated)	–	–	–	inactive	inactive	inactive	0.75 µM (active)	inactive	–	–
Cc1cc(N)c2ccccc2[n+]1CCCCCCCCCC[n+]1c(C)cc(N)c2ccccc21	–	–	inactive	–	–	–	–	8.11 µM (active)	–	inactive
O=C(O)[C@@H]1C[C@H](CP(=O)(O)O)CCN1	–	inactive	inactive	inactive	inactive	inactive	inactive	inactive	–	–
CC/C(=C(/CC)c1ccc(OP(=O)(O)O)cc1)c1ccc(OP(=O)(O)O)cc1	–	–	–	–	–	inactive	inactive	–	inactive	inactive
CS(=O)(=O)c1ccc([C@@H](CC2CCCC2)C(=O)Nc2cnccn2)cc1Cl	–	–	–	–	–	–	inactive	–	–	inactive
Oc1ccc(Cl)cc1C1CCCC1	–	–	inactive	–	inactive	inactive	–	inactive	–	inactive
CCCC(=O)c1cc(O)c(O)cc1O	–	–	inactive	inactive	inactive	61.1 µM (active)	–	–	61.1 µM (active)	inactive
CN(C/C=C/c1ccccc1)Cc1cccc2ccccc12	–	inactive	inactive	inactive	inactive	inactive	inactive	inactive	–	inactive
CC[C@H](C)C(=O)O[C@H]1CCC=C2C=C[C@H](C)[C@H](CC[C@@H]3C[C@@H](O)CC(=O)O3)[C@H]21	–	–	inactive	inactive	–	inactive	–	inactive	–	inactive
CN(C)CCC(O)(c1ccccc1)c1ccccc1Cl (configuration not stated)	–	inactive	inactive	inactive	inactive	–	inactive	inactive	–	inactive
COc1cc2c(cc1OC)[C@@H](Cc1cc(OC)c(OC)c(OC)c1)[N+](C)(CCCOC(=O)CC/C=C/CCC(=O)OCCC[N+]1(C)CCc3cc(OC)c(OC)cc3[C@H]1Cc1cc(OC)c(OC)c(OC)c1)CC2 (some centres not stated)	–	–	–	–	–	inactive	inactive	inactive	–	–

From PubChem BioAssay (Tox21)
